The results in this text go back to PubChem BioAssay (NCATS).

Results filed as inconclusive are left out. The source made the active and inactive calls. Unless noted, calls come from the whole dose curve.
Potency is the fitted concentration of half-maximal effect.

Atrial natriuretic peptide receptor 1 (Homo sapiens), sequence (P16066 whole entry, looked up): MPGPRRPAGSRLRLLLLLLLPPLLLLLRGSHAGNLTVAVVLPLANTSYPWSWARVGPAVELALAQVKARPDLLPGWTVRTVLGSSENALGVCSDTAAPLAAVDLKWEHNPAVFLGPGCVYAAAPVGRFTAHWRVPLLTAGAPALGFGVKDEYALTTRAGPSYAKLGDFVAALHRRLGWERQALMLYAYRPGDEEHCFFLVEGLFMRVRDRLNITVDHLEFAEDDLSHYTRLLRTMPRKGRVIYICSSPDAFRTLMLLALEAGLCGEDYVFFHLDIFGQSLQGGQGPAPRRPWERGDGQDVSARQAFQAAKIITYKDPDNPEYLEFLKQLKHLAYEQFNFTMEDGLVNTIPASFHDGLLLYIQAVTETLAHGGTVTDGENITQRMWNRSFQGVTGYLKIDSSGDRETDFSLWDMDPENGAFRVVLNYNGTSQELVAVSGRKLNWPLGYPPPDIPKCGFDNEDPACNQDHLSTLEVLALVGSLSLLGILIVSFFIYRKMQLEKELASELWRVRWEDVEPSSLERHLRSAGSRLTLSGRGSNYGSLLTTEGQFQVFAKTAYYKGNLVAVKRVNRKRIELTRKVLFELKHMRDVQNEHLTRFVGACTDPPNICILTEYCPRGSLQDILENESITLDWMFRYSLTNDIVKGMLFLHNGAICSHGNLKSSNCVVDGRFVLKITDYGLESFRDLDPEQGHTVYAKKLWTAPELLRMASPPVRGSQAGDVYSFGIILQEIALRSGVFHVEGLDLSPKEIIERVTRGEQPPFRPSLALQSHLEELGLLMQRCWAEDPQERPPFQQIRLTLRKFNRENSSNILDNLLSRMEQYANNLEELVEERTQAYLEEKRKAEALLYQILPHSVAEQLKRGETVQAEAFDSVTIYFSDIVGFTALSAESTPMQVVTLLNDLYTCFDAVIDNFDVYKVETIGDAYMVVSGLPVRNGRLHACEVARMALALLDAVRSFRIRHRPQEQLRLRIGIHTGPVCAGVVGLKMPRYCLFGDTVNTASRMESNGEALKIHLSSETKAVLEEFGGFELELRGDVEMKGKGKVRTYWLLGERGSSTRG

System in the first assay: not listed separately
Put plainly: qHTS for Inhibitors of Plasmodium falciparum (CP250) proliferation (AID 504320; active = well fitted inhibition curve with a large enough effect;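 for activity change, negative = inhibition: plate controls were DMSO vehicle for no effect and 0.29 µM artemisinin control for full effect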). The settings on record: P. falciparum CP250 in erythrocytes, SYBR Green DNA, 72 h; series mostly up to 6.7 µM; activity change, negative = inhibition: at the top concentration. The essentials:
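Parasite growth measured as SYBR Green DNA fluorescence (ex 485, em 535 nm) after overnight lysis following 72 h culture at 37 °C, 0.3% parasitemia, 2.5% hematocrit. Values normalized against DMSO and 0.29 uM artemisinin controls, with plate-stack correction.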
Background: qHTS replaces the single test concentration by a dilution series.
Turning to `COc1ccc(O[C@H]2C=C[C@@H](c3ccccc3)O[C@H]2CON=C(C)CCN2CCCCc3nc(C)c(C)cc32)cc1`, the “activity change, negative = inhibition” value was -3.47% (inactive).
On to `COc1ccc([C@]23Cc4cc(C#N)ccc4[C@H](O2)c2c(cc(C)n(Cc4ccccc4)c2=O)O3)cc1`, for which the “activity change, negative = inhibition” value was -15.9% (inactive).
Consider `COC(=O)C1=C(C)N(Cc2ccccc2)C(=NCCc2ccccn2)NC1c1cccc(C(F)(F)F)c1` (stereo not drawn), for which the Potency was 849 nM (active).
On to `CCN1C(=NCCc2c[nH]c3ccccc23)NC(c2cccc(F)c2)C(C(=O)OC)=C1C` (stereo not drawn), for which the “activity change, negative = inhibition” value is -17.6% (inactive).
For `CCN1C(N(C)CCc2c[nH]c3ccccc23)=NC(c2cccc(C(F)(F)F)c2)C(C(=O)OC)=C1C` (stereo not drawn), the “activity change, negative = inhibition” value was -23.1% (inactive).
The same measure, in the same setting: with `C[C@@H]1CC[C@H]2C(=O)N(Cc3ccc(Cl)cc3)C[C@@H](O)CN2[C@@H]1c1ccc(Br)cc1` the figure was -5.14% (inactive); with `COC(=O)C1=C(C)N(Cc2ccccc2)C(=O)NC1CCc1ccccc1` (stereo not drawn), -1.95% (inactive); with `CCCCCCCc1cc2ccccc2c2c(C(=O)OC)c(C)c(C(=O)OC)n12`, -28.6% (inactive).
Regarding `COC(=O)N[C@H](CC(C)=O)c1cccs1`, the “activity change, negative = inhibition” value was 1.6% (inactive).
Consider `COc1ccc(O[C@H]2C=C[C@@H](c3ccccc3)O[C@H]2COC(=O)CCC(C)=NOCC[C@@H]2C=C[C@H](OC(C)=O)[C@@H](COC(C)=O)O2)cc1`, for which the “activity change, negative = inhibition” value is 2.36% (inactive).
Still for that read-out and setting: the same measure for `COC(=O)[C@H]1[C@@H](c2ccccc2)NC(=O)O[C@@H]1C`: -3.04% (inactive).
Still for that read-out and setting: with `COC(=O)c1c(C(=O)OC)c2c3cc(OC)c(OC)cc3cc([Si](C)(C)C)n2c1C(=O)OC` the figure was 0.693% (inactive); with `C[C@H]1C[C@@H](C)O[C@@]2(C1)C(=O)N(Cc1ccc(F)cc1)c1ccccc12`, -22.1% (inactive).
Still for that read-out and setting: with `C[C@H]1C=CCC(=O)N[C@@H](c2ccccc2)[C@@H](C)C=CCC(=O)N[C@@H]1c1ccccc1` the figure was -6.43% (inactive); with `COC(=O)C1=C(C(=O)OC)[C@@H]2N(C)c3ccccc3[C@@]23C[C@@H](C(=O)OC)N(C(=O)NC2CCCC2)C3=N1`, 4.13% (inactive).
Take `C[C@@H]1CC[C@H]2C(=O)O[C@@H](COc3ccc(C(C)(C)C)cc3)CN2[C@@H]1c1ccc(Br)cc1`: the Potency was 1510 nM (active).
Take `COC(=O)C1=C(C)N(Cc2ccccc2)C(=NCCc2c[nH]c3ccccc23)NC1c1cccc(F)c1` (stereo not drawn): the “activity change, negative = inhibition” value was -16.6% (inactive).
Consider `C=CCN=C1NC(c2cccc(C(F)(F)F)c2)C(C(=O)OC)=C(C)N1CC` (stereo not drawn), for which the “activity change, negative = inhibition” value is -3.51% (inactive).

Another assay addresses Atrial natriuretic peptide receptor 1 (Homo sapiens) (UniProt P16066). Put plainly: Natriuretic polypeptide receptor (hNpr1) antagonism - Pilot CMLD screen (AID 1347052).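 For activity change, negative = inhibition: HEK293 cells with hNpr1 stimulated by hNppA peptide at 0.1 nM; % is set by controls: 0 for no effect and ±100 for the full control effect.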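 Note: cGMP level read as GloSensor luciferase luminescence after agonist stimulation.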 The settings on record: HEK293 hNpr1 GloSensor cGMP luminescence, ANP-stimulated; series mostly up to 9.22 µM; activity change, negative = inhibition: at the top concentration.
As to `CCN1C(N(C)CCc2ccc(Br)cc2)=NC(c2ccccc2)C(C(=O)OC)=C1C` (stereo not drawn), the “activity change, negative = inhibition” value was -8.25% (inactive).
In the case of `COC1=C(C(=O)c2ccccc2)C(=O)[C@@]2(CC=C(C)C)C[C@@H]([S+](=O)([O-])c3ccccc3)C(C)(C)[C@@]1(CC=C(C)C)C2=O`, the “activity change, negative = inhibition” value is 5.28% (inactive).
Take `C#CCN1C(=O)[C@]2(O[C@H](COc3ccccc3)CC3=CCCC32)c2c(Br)cccc21` (stereo partly drawn): the “activity change, negative = inhibition” value is 1.23% (inactive).
As for `COC(=O)C1=C(C(=O)OC)[C@@H]2N(CC=C(C)C)c3ccccc3[C@@]23CCC(=O)N(Cc2cccc(C(F)(F)F)c2)C3=N1`, the “activity change, negative = inhibition” value is -14.7% (inactive).
As to `COc1ccc(O[C@H]2C=C[C@@H](c3ccccc3)O[C@H]2CON=C(C)CCN2CCCCc3nc(C)c(C)cc32)cc1`, the “activity change, negative = inhibition” value is -1.52% (inactive).
For the compound `COc1ccc([C@]23Cc4cc(C#N)ccc4[C@H](O2)c2c(cc(C)n(Cc4ccccc4)c2=O)O3)cc1`, the “activity change, negative = inhibition” value was 0.715% (inactive).
Still for that read-out and setting: with `COC(=O)C1=C(C)N(Cc2ccccc2)C(=NCCc2ccccn2)NC1c1cccc(C(F)(F)F)c1` (stereo not drawn) the figure was -0.457% (inactive); with `CCN1C(=NCCc2c[nH]c3ccccc23)NC(c2cccc(F)c2)C(C(=O)OC)=C1C` (stereo not drawn), -2.59% (inactive); with `CCN1C(N(C)CCc2c[nH]c3ccccc23)=NC(c2cccc(C(F)(F)F)c2)C(C(=O)OC)=C1C` (stereo not drawn), -0.0158% (inactive).
Consider `C[C@@H]1CC[C@H]2C(=O)N(Cc3ccc(Cl)cc3)C[C@@H](O)CN2[C@@H]1c1ccc(Br)cc1`, for which the “activity change, negative = inhibition” value is -10.2% (inactive).
The same measure, in the same setting: with `COC(=O)[C@]1(CC=Cc2ccccc2)C=C[C@@H](C)[C@H](c2ccccc2Br)N1C(=O)C(F)(F)F` the figure was -2.56% (inactive).
Turning to `COC(=O)C1=C(C)N(CC2CC2)C(N(C)Cc2ccc(OC)cc2)=NC1c1ccccc1` (stereo not drawn), the “activity change, negative = inhibition” value was -2.48% (inactive).
As for `COC(=O)C1=C(C)N(Cc2ccccc2)C(=O)NC1CCc1ccccc1` (stereo not drawn), the “activity change, negative = inhibition” value was -6.22% (inactive).
Consider `C[C@H]1CC[C@H]2C(=O)O[C@H](COc3ccc(C(C)(C)C)cc3)CN2[C@H]1c1ccc(Br)cc1`, for which the “activity change, negative = inhibition” value is -19.2% (inactive).
For the compound `COC(=O)C1=C(C(=O)OC)[C@@H]2N(C)c3ccccc3[C@@]23C[C@@H](CO)N(C(=O)NC2CCCC2)C3=N1`, the “activity change, negative = inhibition” value was 5.23% (inactive).
Regarding `CCCCCCCc1cc2ccccc2c2c(C(=O)OC)c(C)c(C(=O)OC)n12`, the Potency was 944 nM (active).
On to `COC(=O)c1ccc(CN2C(=O)[C@@]3(CC(C)=CC[C@@H](COc4ccccc4)O3)c3c(Br)cccc32)cc1`, for which the “activity change, negative = inhibition” value is -0.672% (inactive).
As to `COC(=O)C1=C(C(=O)OC)[C@@H]2N(Cc3ccccc3)c3ccccc3[C@@]23CCC(=O)N(CC2CC2)C3=N1`, the “activity change, negative = inhibition” value was 0.585% (inactive).
On the same count and under the same terms, the same measure for `COC(=O)N[C@H](CC(C)=O)c1cccs1`: 18.7% (inactive).
Take `COc1ccc(O[C@H]2C=C[C@@H](c3ccccc3)O[C@H]2COC(=O)CCC(C)=NOCC[C@@H]2C=C[C@H](OC(C)=O)[C@@H](COC(C)=O)O2)cc1`: the “activity change, negative = inhibition” value is -4.89% (inactive).
With `COC(=O)[C@H]1[C@@H](c2ccccc2)NC(=O)O[C@@H]1C`, the “activity change, negative = inhibition” value is -4.51% (inactive).
As for `COC(=O)c1c(C(=O)OC)c2c3cc(OC)c(OC)cc3cc([Si](C)(C)C)n2c1C(=O)OC`, the “activity change, negative = inhibition” value is 0.564% (inactive).
Take `C[C@H]1C[C@@H](C)O[C@@]2(C1)C(=O)N(Cc1ccc(F)cc1)c1ccccc12`: the “activity change, negative = inhibition” value was -2.36% (inactive).
With `C[C@H]1C=CCC(=O)N[C@@H](c2ccccc2)[C@@H](C)C=CCC(=O)N[C@@H]1c1ccccc1`, the “activity change, negative = inhibition” value was 0.573% (inactive).
On to `COc1cc2c(c(OC)c1OC)C(c1ccccc1)(c1ccccc1)CC2NC(=O)C(F)(F)F` (stereo not drawn), for which the “activity change, negative = inhibition” value is -2.68% (inactive).
Turning to `c1ccc(CNc2oc(-c3ccccc3)nc2-c2cccc3ccccc23)cc1`, the “activity change, negative = inhibition” value is 2.02% (inactive).
Regarding `CCN1C(=NCc2ccc3c(c2)OCO3)NC(c2ccccc2)C(C(=O)OC)=C1C` (stereo not drawn), the “activity change, negative = inhibition” value is 5.63% (inactive).
With `COc1ccc2c(c1)C[C@@H](C)O[C@]21C(=O)Nc2ccccc21`, the “activity change, negative = inhibition” value was -5.46% (inactive).
Still for that read-out and setting: with `C[C@]12C[C@@](C)(C=C1C=Cc1ccc(F)cc1)C(=O)C[C@H]2c1ccc(F)cc1` the figure was -2.86% (inactive).
For the compound `COC(=O)C1=C(C(=O)OC)[C@@H]2N(C)c3ccccc3[C@@]23C[C@@H](C(=O)OC)N(C(=O)NC2CCCC2)C3=N1`, the “activity change, negative = inhibition” value was -0.147% (inactive).
In the case of `FC(F)(F)c1cc(NC(=S)Nc2ccc3ccccc3c2)cc(C(F)(F)F)c1`, the “activity change, negative = inhibition” value is -1.71% (inactive).
The same measure, in the same setting: with `C[C@@H]1CC[C@H]2C(=O)O[C@@H](COc3ccc(C(C)(C)C)cc3)CN2[C@@H]1c1ccc(Br)cc1` the figure was 7.94% (inactive); with `CC1=CC[C@@H](COc2ccccc2)O[C@@]2(C1)C(=O)N(Cc1ccccc1C(F)(F)F)c1cccc(Br)c12`, 0.849% (inactive); with `COC(=O)C1=C(C)N(Cc2ccccc2)C(=NCCc2c[nH]c3ccccc23)NC1c1cccc(F)c1` (stereo not drawn), -0.149% (inactive).
As for `CC(C)=CCC1(CC=C(C)C)C(=O)C(C(=O)c2ccccc2)=C2OC(C)(C)CCC2(CC=C(C)C)C1=O` (stereo not drawn), the “activity change, negative = inhibition” value is -9.66% (inactive).
The same measure, in the same setting: with `COC(=O)C1=C(C)N(Cc2ccccc2)C(=NCCc2cccnc2)NC1c1ccccc1` (stereo not drawn) the figure was -4.82% (inactive); with `C=CCN=C1NC(c2cccc(C(F)(F)F)c2)C(C(=O)OC)=C(C)N1CC` (stereo not drawn), -1.17% (inactive); with `COC(=O)CC1c2ccccc2C=C(C=Cc2ccc3c(c2)OCO3)N1C(=O)OC` (stereo not drawn), -10.2% (inactive).
On to `COC(=O)C1=C(C)N(Cc2ccccc2)C(=NCc2ccc(OC)cc2)NC1c1cccc(F)c1` (stereo not drawn), for which the “activity change, negative = inhibition” value is -1.44% (inactive).
For `C=CCN=C1N[C@H](c2ccc(Br)cc2)C(C(=O)OC)=C(C)N1Cc1ccccc1`, the “activity change, negative = inhibition” value was -19.7% (inactive).
